Experiment [1] is described as follows: Tanguay_ZF_120hpf_AXIS: Oregon State University Tanguay Lab 120 Hour Post-fertilization zebrafish Assay for Axial Malformation (AID 2284398). Put shortly:
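Dechorionated 5D wild-type zebrafish embryos exposed statically, one per well, from 6 to 120 hpf at 28C, 0.64% DMSO. Axial malformation scored as present/absent by brightfield microscopy at 120 hpf; dead embryos not scored.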

A short description of experiment [2]: Tanguay_ZF_120hpf_EDEM: Oregon State University Tanguay Lab 120 Hour Post-fertilization zebrafish Assay for Edema Malformation (AID 2284400). A digest of the protocol: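 Dechorionated Tropical 5D wild-type embryos, one per well, statically exposed from 6 to 120 hpf at 28C in 0.64% DMSO. Edema scored present/absent by brightfield microscopy at 120 hpf; dead embryos not scored; fit versus DMSO.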

Experiment [3] in a line: Tanguay_ZF_120hpf_MUSC: Oregon State University Tanguay Lab 120 Hour Post-fertilization zebrafish Assay for Muscle Malformation (AID 2284401). The procedure:
(§1) Tanguay_ZF_120hpf is a whole embryo, multiplexed endpoint assay using zebrafish larvae exposed for 120 hours post fertilization on a 96-well plate.Tanguay_ZF_120hpf_MUSC is one of one assay component(s) measured or calculated from the Tanguay_ZF_120hpf assay. It is designed to make measurements of zebrafish development as detected with brightfield microscopy of developing zebrafish embryos.Data from the assay component Tanguay_ZF_120hpf_MUSC was analyzed into 1 assay endpoints. This assay endpoint, Tanguay_ZF_120hpf_MUSC, was analyzed in the positive analysis fitting direction relative to DMSO as the negative control and baseline of activity. […]
(§2) Zebrafish husbandry: Tropical 5D wild-type adult zebrafish were housed in at an approximate density of 1000 per 100 gallon tank at the Sinnhuber Aquatic Research Laboratory, Oregon State University, Corvallis, OR. […] At 24 hpf, embryos were assessed for photomotor response using a custom photomotor response analysis tool (PRAT) and for developmental toxicity endpoints (MO24: mortality at 24 hpf, DP: developmental progression, SM: spontaneous movement, and NC: notochord distortion). At 120 hpf, locomotor activity was measured using Viewpoint Zebralab and assessed for 13 endpoints. […] If mortality occurred for an embryo (at either 24 or 120 hpf), the non-mortality endpoints were not measured.

The nature of experiment [4]: Tanguay_ZF_120hpf_BRN: Oregon State University Tanguay Lab 120 Hour Post-fertilization zebrafish Assay for Brain Region Malformation (AID 2284402). The procedure:
as §1, with “plate.Tanguay_ZF_120hpf_BRN” for “plate.Tanguay_ZF_120hpf_MUSC”, “Tanguay_ZF_120hpf_BRN” for “Tanguay_ZF_120hpf_MUSC”, “Tanguay_ZF_120hpf_BRN,” for “Tanguay_ZF_120hpf_MUSC,”
as §2

A short description of experiment [5]: Tanguay_ZF_120hpf_TCHR: Oregon State University Tanguay Lab 120 Hour Post-fertilization zebrafish Assay for Touch Responsive (AID 2284403). Put shortly: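 Dechorionated Tropical 5D wild-type zebrafish embryos, one per well from 6 hpf, were statically exposed to 120 hpf at 28 °C (0.64% DMSO). Touch response was scored present/absent at 120 hpf and not scored in dead larvae.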

Experiment [6] in a line: Tanguay_ZF_120hpf_ANY: Oregon State University Tanguay Lab 120 Hour Post-fertilization zebrafish Assay for Any Mortality and Malformation (AID 2284404). A digest of the protocol: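 Dechorionated Tropical 5D wild-type embryos, one per well from 6 hpf, static exposure in sealed, dark plates at 28C until 120 hpf, 0.64% DMSO final. Brightfield scoring of mortality and malformations as binary presence/absence, pooling 13 morphology endpoints.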

A short description of experiment [7]: CCTE_Padilla_ZF_Score.Craniofacial: CCTE's 144 Hour Post-fertilization zebrafish Assay Score for Craniofacial Malformation, Padilla Lab (AID 2284405). The procedure: CCTE_Padilla_ZF_Phenotype_Score is a whole embryo, multiplexed assay using zebrafish ova exposed for 144 hours post fertilization on a 96-well plate.CCTE_Padilla_ZF_Score.Craniofacial is one of one assay component(s) measured or calculated from the CCTE_Padilla_ZF_Phenotype_Score assay. It is designed to make measurements of zebrafish development as detected with brightfield microscopy of developing zebrafish embryos.Data from the assay component CCTE_Padilla_ZF_Score.Craniofacial was analyzed into 1 assay endpoints. This assay endpoint, CCTE_Padilla_ZF_Score.Craniofacial, was analyzed in the positive analysis fitting direction relative to DMSO as the negative control and baseline of activity. Using a type of viability reporter, gain-of-signal activity can be used to understand changes in developmentals as they relate to the whole embryo. To generalize the intended target to other relatable targets, this assay endpoint is annotated to the zebrafish development intended target family, where the subfamily is craniofacial morphogenesis.
Zebrafish husbandry: Wild type adult zebrafish (Danio rerio; undefined outbred stock obtained from Aquatic Research Organisms, Hampton, NH, 03842) were housed in an AAALAC-approved animal facility at 28C with a 14:10 h light: dark cycle (lights on at 08:30 h). Adult fish (2-3 females per male; density = 15-20 adults per tank) were kept in one of several 9-liter (L) flow-through colony tanks (Aquaneering Inc., San Diego, CA). All adults in a colony tank were placed in a 2 L (static) breeding tank (Aquatic Habitats, Apopka, FL) one hour prior to light onset. Typically, adults from two to three colony tanks were mated on the same day. Two hours after light onset the adults were returned to the colony tank. […]

Experiment [8] is described as follows: CCTE_Padilla_ZF_Score.Edema: CCTE's 144 Hour Post-fertilization zebrafish Assay Score for Edema Malformation, Padilla Lab (AID 2284406). A digest of the protocol:
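Wild-type zebrafish embryos, one per well in Hanks' solution, dosed at 6-8 hpf, sealed and reared at 26C on a 14:10 h cycle; rinsed on 5 dpf. At 6 dpf, blinded assessors scored edema by stereomicroscopy.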

Experiment [9] is described as follows: CCTE_Padilla_ZF_Score.Spine: CCTE's 144 Hour Post-fertilization zebrafish Assay Score for Spine Malformation, Padilla Lab (AID 2284407). Put shortly: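 Wild-type zebrafish embryos, one per well in Hanks' solution, dosed at 6–8 hpf in sealed plates at 26C, 14:10 h light:dark; rinsed at 5 dpf. Two blinded assessors scored spinal defects by stereomicroscopy at 6 dpf; fitted versus DMSO.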

A short description of experiment [10]: Tanguay_ZF_120hpf_MORT: Oregon State University Tanguay Lab 120 Hour Post-fertilization zebrafish Assay for Mortality (AID 2284399). Here is the method:
as §1, with “plate.Tanguay_ZF_120hpf_MORT” for “plate.Tanguay_ZF_120hpf_MUSC”, “Tanguay_ZF_120hpf_MORT” for “Tanguay_ZF_120hpf_MUSC”, “Tanguay_ZF_120hpf_MORT,” for “Tanguay_ZF_120hpf_MUSC,”
as §2

The structures appear in SMILES notation. The source made the active and inactive calls. Rule for the calls: active = hit-call score of the fitted dose curve at least 0.9, where 1 is the maximum; inactive = score below 0.9.

As to `O=C(O)C(F)(F)C(F)(F)C(F)(F)C(F)(F)C(F)(F)C(F)(F)C(F)(F)C(F)(F)C(F)(F)C(F)(F)F`, the result in experiment [1], in experiment [2], in experiment [3], in experiment [4], in experiment [5] and in experiment [9] was inactive. The AC50 (usually the midpoint of the concentration-response curve, whichever way the signal moves) in experiment [6] is 66500 nM (active); in experiment [7], 2410 nM (active); in experiment [8], 2400 nM (active).
On to `O=C(O)CCC(F)(C(F)(F)F)C(F)(F)F`, for which the molecule was called inactive in experiment [7], in [8] and in experiment [9].
For the molecule `O=C(O)C(F)(F)C(F)(F)C(F)(F)C(F)(F)C(F)(F)C(F)(F)F`, the molecule was classed as inactive in experiment [1], in [10], in experiment [2], in experiment [3], in experiment [4] and in experiment [5]. Besides, the result in [6], in experiment [7], in experiment [8] and in experiment [9] was inactive.

The values above are taken from PubChem BioAssay (EPA / NIEHS).
